Screens: PubChem BioAssay, National Center for Advancing Translational Sciences (NCATS)
ALDH1A1 inh – inhibitors of human aldehyde dehydrogenase 1A1; P00352; Purified ALDH1A1, NADH fluorescence, propionaldehyde substrate; Potency, µM (highest dose often 75.3 µM), for the others: at the highest dose activity, negative = inhibition, hits mostly inhibitors; 7.3% of 220,000 active; AID 1030;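 note: potency is the fitted concentration of half-maximal effect; plate controls were no enzyme wells and a reference inhibitor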
Target sequence (P00352 whole entry, looked up): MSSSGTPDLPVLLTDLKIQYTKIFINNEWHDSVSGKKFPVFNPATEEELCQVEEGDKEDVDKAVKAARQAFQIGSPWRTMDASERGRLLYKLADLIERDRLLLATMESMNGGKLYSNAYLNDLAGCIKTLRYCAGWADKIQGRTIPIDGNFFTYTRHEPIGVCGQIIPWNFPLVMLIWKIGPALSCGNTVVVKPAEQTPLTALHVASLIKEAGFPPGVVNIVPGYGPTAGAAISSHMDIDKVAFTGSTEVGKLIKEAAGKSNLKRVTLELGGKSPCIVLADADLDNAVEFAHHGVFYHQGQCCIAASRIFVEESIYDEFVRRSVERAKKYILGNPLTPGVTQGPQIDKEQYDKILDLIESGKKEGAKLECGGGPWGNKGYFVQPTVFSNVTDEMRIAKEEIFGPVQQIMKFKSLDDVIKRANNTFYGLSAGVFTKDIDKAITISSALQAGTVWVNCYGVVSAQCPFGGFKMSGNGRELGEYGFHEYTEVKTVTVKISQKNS
HPGD block – inhibitors of human 15-hydroxyprostaglandin dehydrogenase (HPGD). purified HPGD, NADH fluorescence kinetic, PGE2 substrate. Potency, µM, for inactives: at the highest dose activity change, negative = inhibition, usual class: inhibitors. 4.3% of 150,000 active. AID 894; note: potency is the fitted concentration of half-maximal effect
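NADH formation kinetics: reaction with 30 uM PGE2 and 1 mM NAD+ (final), 20 nM enzyme, Tris-HCl pH 8 with Tween 20, after 15 min compound preincubation at room temperature. Fluorescence change, last versus first of five reads.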
PNC assembly inh – perinucleolar compartment assembly inhibition; PC3M PTB-GFP, PNC prevalence imaging, 16 h; active compounds read low; activity change (PNC), negative = inhibition, % at 10 µM; 3.1% of 140,000 active;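 active = readout at or below -70, meaning at least 70% loss of cells showing the perinucleolar compartment, a nuclear body marking cancer cells; inconclusive = readout between -30 and a set limit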;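 note: plate controls were DMSO wells for no effect and camptothecin positive control wells for full effect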
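PC3M cells stably expressing PTB-GFP, 750–1000 cells/well, treated 16 h at 37 °C with compound (23 nl of library stock), in duplicate. After paraformaldehyde fixation and Hoechst stain, imaged at 20x; PNC prevalence scored by image analysis.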
Active calls of the source: *; ? = inconclusive; · = no result given; ! = a repeat was not active; [ ] = remark or other dose. Compounds with a hit are over-represented: about 11% of the library has one in this group of screens. Unless noted, calls come from the whole dose curve; as a rule, active = well fitted inhibition curve with a large enough effect (not every such curve was filed as active); inconclusive = small, poorly fitted or top-dose-only effect, or another doubt; inactive = no such curve, though single readings can be large or run the other way. Unless noted, % is set by controls: 0 for no effect and ±100 for the full control effect.

SMILES | ALDH1A1 inh | HPGD block | PNC assembly inh
Cc1ccc(N=C2NC(=O)CS2)cc1 | 7.6% | ? | ?
CCN(CC(=O)NC(C)C)C(=O)[C@@H](NC(=O)c1ccco1)C(C)C | 2.3% | · | ·
O=C1CC(Sc2nnc(-c3ccccc3)o2)C(=O)N1c1ccccc1 (configuration not stated) | 1.78µM* | 22.4µM* | 18.8
COc1ccc(S(=O)(=O)NCC2CCCN(C(=O)C=C(C)C)C2)cc1 (configuration not stated) | 4.47µM* | · | ·
CCn1nnc(-c2ccccc2NS(=O)(=O)c2ccc(S(=O)(=O)N(C)C3CCCCC3)cc2)n1 | ? | -17.9% | 19.1
COC(=O)c1cc(OC)c(OC)cc1NC(=S)Nc1cccc(Cl)c1 | ? | -16.5% | 20.5
Cc1ccc(S(=O)(=O)N2CCN(C(=O)N(C)C)CC2)cc1 | -9.6% | · | ·
CC#CCN1c2ccccc2[C@]23C[C@@H](C(=O)OC)N(C(=O)CC(C)C)C2=NC(C(=O)OC)=C(C(=O)OC)[C@H]13 | 1.8%[13.5 µM] | -1.3% | ·
COc1ccc(Cc2nc(-c3cccs3)no2)cc1 | -0.8% | · | ·
COc1cc(O)c(C)c(O)c1 | 7.0% | -5.2% | ·
Cc1ccccc1OCc1nnc(SCC(=O)Nc2ccc3c(c2)oc2ccccc23)n1C | 14.1µM* | ? | ?
CCCCCC1CCC(c2n[nH]c(=S)n2C)CC1 (configuration not stated) | -5.7% | · | ·
NS(=O)(=O)c1ccc(Oc2ccc(S(N)(=O)=O)cc2)cc1 | 49.8% | · | ·
CCC(=O)Nc1ccc2c(c1)ncn2-c1ccccc1OC | -5.4% | -15.8% | -3.2
O=C(CCC1CCCCC1)Nc1ccccc1O | ? | 20µM* | 5.3
NC1=NC(=O)C(CC(=O)Nc2ccc3c(c2)OCO3)S1 (configuration not stated) | -2.3% | · | ·
CC(=O)Nc1cccc(Oc2ncnc3scc(-c4ccc(C(C)C)cc4)c23)c1 | ? | -0.9% | ?
Cc1ccc(OCCOC(=O)c2sc(=S)n(C)c2C)cc1 | -3.5% | · | ·
CS(=O)(=O)Nc1ccccc1C(=O)O | ? | ? | -23.2
Cc1ccccc1-n1ncc(C(C)NC(=O)c2ccco2)c1C (configuration not stated) | -4.2% | · | ·
CC(C)CC(=O)NC(=S)NNC(=O)c1ccc(NC(=O)C2CCCCC2)cc1 | -5.2% | -17.2% | 31.6
N#Cc1ccc(NC(=O)CNc2cc(S(=O)(=O)N3CCOCC3)ccc2NCC2CCCO2)cc1 (configuration not stated) | 17.8µM* | · | ·
O=C(Cc1cccc2ccccc12)Nc1nc(-c2cccc([N+](=O)[O-])c2)cs1 | -7.3% | -10.4% | -20.5
COCC(=O)N(Cc1cc2ccc(C)cc2[nH]c1=O)c1ccc(OC)cc1 | -11.4% | -7.7% | 32.1
Cc1cc(C(=O)CN2C(=O)NC3(CCCc4ccccc43)C2=O)c(C)n1Cc1ccccc1 (configuration not stated) | ? | -24.1% | 16.3
SMILES | ALDH1A1 inh | HPGD block | PNC assembly inh
COC(=O)c1sccc1NC(=O)COc1ccc(F)cc1Cl | 8.9% | · | ·
CCNC(=O)[C@H]1O[C@H](n2cnc3c(N)nc(NCCc4ccc(CCC(=O)O)cc4)nc32)[C@@H](O)[C@@H]1O | ? | -11.8% | ·
Cc1ccc(C)c(Sc2ccc(NC(=O)CCl)cc2)c1 | 0.891µM* | -10.9% | -12.5
CCN(CC)S(=O)(=O)c1ccc(S(=O)(=O)Nc2ccc3c(c2)oc2ccccc23)cc1 | ? | -16.7% | -26.7
CN1CCN(c2nc(-c3cccc(C#N)c3)nc3ccccc23)CC1 | -0.7% | -6.4% | ·
COc1ccc2c(c1)-c1ccccc1S(=O)(=O)N2C(C)=O | ? | -19.5% | -114.2*
CCN(CC)C(=O)CSc1nnc(COc2ccccc2)n1CC | -8.8% | -4.0% | 9.2
Cc1ccc(OCCn2cc(C(=S)N3CCCC3)c3ccccc32)cc1C | ? | -10.4% | -106.1*
CN(Cc1ccccc1)C(=O)c1ccco1 | 4.8% | · | ·
COc1cccc(C(C(=O)NC2CCCCC2)N(C(=O)c2ccco2)c2ccc(-n3cnnn3)c(C)c2)c1 (configuration not stated) | ? | -16.5% | -100.0*
COc1ccc2c(c1)OC/C(=C/c1cccs1)C2=O | ? | · | 24.6
COc1ccc(O)c(C(=O)c2cc(C#N)c(=O)n(Cc3ccccc3)c2)c1 | 14.9% | · | ·
COc1ccc(CCSc2nnc(C3CCCCC3)n2N)cc1 | -8.4% | 20µM* | 22.3
CC1CN(Cc2nc3c(c(=O)n(C)c(=O)n3C)n2Cc2ccccc2)CC(C)O1 (configuration not stated) | -5.4% | 0.2% | -17.5
CN(c1ccc(C(=O)N2CCN(Cc3ccc4c(c3)OCO4)CC2)cc1)S(=O)(=O)c1ccccc1 | 7.6% | -8.9% | -22.8
COc1cc(N=c2ssnc2Cl)c(OC)cc1Cl | 1.58µM* | 3.55µM* | 10.4
COc1ccccc1CNC(=O)c1ccc(-c2ccccc2Cl)o1 | 14.1µM* | -39.7% | 35.3
CCN1/C(=C/C(C)=O)Sc2ccc(OC)cc21 | ? | 12.6µM*! | ?
NC(CSCC(=O)O)C(=O)O (configuration not stated) | 9.8% | -9.1% | ·
COCCNCCOc1ccc(C)cc1[N+](=O)[O-] | -92.7% | · | ·
CCOC(=O)C1CCN(C2CC(=O)N(c3cccc(Cl)c3)C2=O)CC1 (configuration not stated) | 20µM* | -6.2% | 32.3
Cc1ccc(Cn2c(SCC(=O)NCC3CCCO3)nc3c2c(=O)n(C)c(=O)n3C)cc1 (configuration not stated) | 22.4µM* | · | ·
N#C[C@H](c1ccccc1)N1CCCN([C@@H](C#N)c2ccccc2)C1c1ccccc1O (some centres not stated) | 1.6%[13.5 µM] | -1.5% | ·
O=C(c1ccccc1)N1CCN(C2c3cccc4cccc(c34)C2NS(=O)(=O)c2ccccc2)CC1 (configuration not stated) | 11.2µM* | -10.9% | -19.3
CCCCNC(=O)[C@@H]1Cc2ccccc2N1C(=O)[C@H](N)CC | ? | -9.9% | ·
SMILES | ALDH1A1 inh | HPGD block | PNC assembly inh
COc1ccc(NC(=O)N2CC[C@@]3(CCCN(S(C)(=O)=O)C3)C2)cc1 | -6.2% | -5.3% | ·
COc1cc(NC(=S)NC(=O)c2ccco2)ccc1NC(=O)C(C)C | -11.3% | · | ·
Cc1cc(C)c(NC(=O)NC2CCCCC2)c(C)c1 | 12.5% | -7.6% | -113.4*
O=C(COC(=O)C1CC1)NC(=O)NCc1ccccc1 | 8.7% | · | ·
CN(C)CCc1c[nH]c2ccc(CC3COC(=O)N3)cc12 (configuration not stated) | -0.1% | -5.1% | ·
COc1cc(NC(=S)NC(=O)c2ccccc2F)ccc1NC(=O)c1ccco1 | 31.6µM* | -25.7% | 18.3
CC(=O)OCC(=O)Nc1c(C)cccc1C | 2.7% | · | ·
